# Experimental data as given in the supplement of paper PMC8728848.
# The full list was thinned out, with the strongest signals kept by preference.
# B1: Epa6 (Candida glabrata), Q6DTM7_CANGB (protein)
# chain: MGSSHHHHHHSSGLVPRGSHMKDDYSSSLSNNNLGWTDPTEFPLGCSPNVTTPKNGLSMELYSYDYLKSGSNPCWDAAYLDPNYPRTGYKSHRLLAKVENVAGNINFYYHAPMGCTSLFDTLPQAYNYRTPLTMTNFTMLLYGYFKPKVTGYHTFTISADDLLFVNFGAGNAFDCCKRESSADDFGNYQAYAVWGSQTAKDDLTVHLDAGLYYPIRIFFNNRDNDGALSLTLKTESDPNPVIDFSDYFYSFDDTKDGCPGLVSYDTS
# Legend:
# Assay in all cases: glycan array binding signal (z-score within array); higher = stronger binding
# Conditions in all cases: glycan notation: IUPAC condensed, linker removed
# [1] = biological target: Gal(b1-4)GlcNAc(b1-3)Gal(b1-4)GlcNAc(b1-3)Gal(b1-4)GlcNAc(b1-3)Gal(b1-4)GlcNAc(b1-2)Man(a1-3)[Gal(b1-4)GlcNAc(b1-3)Gal(b1-4)GlcNAc(b1-3)Gal(b1-4)GlcNAc(b1-3)Gal(b1-4)GlcNAc(b1-2)Man(a1-6)]Man(b1-4)GlcNAc(b1-4)GlcNAc
# Outline: (§1)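 The binding signal is a Z-score computed within each array. Data were drawn from 3228 arrays in the Consortium for Functional Glycomics database, restricted to those with a known protein sequence. Scores were averaged over arrays of the same protein sequence at different concentrations or buffers, and over linkers, and negative values can be taken as non-binding.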
# Gal3S6S(b1-4)GlcNAc = biological target: Gal3S6S(b1-4)GlcNAc
# Outline: as §1
# [2] = biological target: GalNAc(b1-3)Gal(a1-4)Gal(b1-4)GlcNAc
# Outline: as §1
# GalNAc(b1-4)GlcNAc = biological target: GalNAc(b1-4)GlcNAc
# Outline: as §1
# GalNAc3S(b1-4)GlcNAc = biological target: GalNAc3S(b1-4)GlcNAc
# Outline: as §1
# Glc(a1-6)Glc(a1-6)Glc = biological target: Glc(a1-6)Glc(a1-6)Glc
# Outline: as §1
# [3] = biological target: GlcNAc(a1-4)Gal(b1-3)GlcNAc
# Outline: as §1
# [4] = biological target: GlcNAc(a1-4)Gal(b1-4)GalNAc
# Outline: as §1
# [5] = biological target: GlcNAc(b1-3)Gal(b1-4)GlcNAc(b1-3)Gal(b1-4)GlcNAc(b1-2)Man(a1-3)[GlcNAc(b1-3)Gal(b1-4)GlcNAc(b1-3)Gal(b1-4)GlcNAc(b1-2)Man(a1-6)]Man(b1-4)GlcNAc(b1-4)[Fuc(a1-6)]GlcNAc
# Outline: as §1
# GlcNAc(b1-3)Man = biological target: GlcNAc(b1-3)Man
# Outline: as §1
# [6] = biological target: GlcNAc(b1-4)Gal(b1-4)GlcNAc
# Outline: as §1
# [7] = biological target: Man(a1-3)[Man(a1-6)]Man(a1-6)[Man(a1-3)]Man
# Outline: as §1
# Man(b1-4)GlcNAc = biological target: Man(b1-4)GlcNAc
# Outline: as §1
# [8] = biological target: Neu5Ac(a2-3)Gal(b1-3)GlcNAc(b1-4)Gal(b1-4)Glc
# Outline: as §1
# [9] = biological target: Neu5Ac(a2-3)Gal(b1-4)GlcNAc(b1-2)[Neu5Ac(a2-3)Gal(b1-4)GlcNAc(b1-4)]Man(a1-3)[GlcNAc(b1-4)][Neu5Ac(a2-3)Gal(b1-4)GlcNAc(b1-4)Man(a1-6)]Man(b1-4)GlcNAc(b1-4)GlcNAc
# Outline: as §1
# [10] = biological target: Neu5Ac(a2-3)Gal(b1-4)GlcNAc(b1-3)Gal
# Outline: as §1
# [11] = biological target: Neu5Ac(a2-3)Gal(b1-4)GlcNAc6S
# Outline: as §1
# [12] = biological target: Neu5Ac(a2-3)Gal(b1-4)[Fuc(a1-3)]GlcNAc6S
# Outline: as §1
# [13] = biological target: Neu5Ac(a2-6)Gal(b1-4)GlcNAc(b1-2)Man(a1-3)Man(b1-4)GlcNAc(b1-4)GlcNAc
# Outline: as §1
# [14] = biological target: Neu5Ac(a2-6)Gal(b1-4)GlcNAc(b1-2)Man(a1-3)[Gal(b1-4)GlcNAc(b1-2)Man(a1-6)]Man(b1-4)GlcNAc(b1-4)GlcNAc
# Outline: as §1
# [15] = biological target: Neu5Ac(a2-6)Gal(b1-4)GlcNAc(b1-2)[Neu5Ac(a2-6)Gal(b1-4)GlcNAc(b1-4)]Man(a1-3)[GlcNAc(b1-4)][Neu5Ac(a2-6)Gal(b1-4)GlcNAc(b1-2)[Neu5Ac(a2-6)Gal(b1-4)GlcNAc(b1-6)]Man(a1-6)]Man(b1-4)GlcNAc(b1-4)GlcNAc
# Outline: as §1
# [16] = biological target: Neu5Ac(a2-6)Gal(b1-4)GlcNAc(b1-2)[Neu5Ac(a2-6)Gal(b1-4)GlcNAc(b1-6)]Man(a1-6)[Neu5Ac(a2-6)Gal(b1-4)GlcNAc(b1-2)Man(a1-3)][GlcNAc(b1-4)]Man(b1-4)GlcNAc(b1-4)GlcNAc
# Outline: as §1
# [17] = biological target: Neu5Ac(a2-6)Gal(b1-4)GlcNAc(b1-3)Gal(b1-4)GlcNAc(b1-6)[Gal(b1-3)]GalNAc
# Outline: as §1
# [18] = biological target: Neu5Ac(a2-8)Neu5Ac(a2-3)Gal(b1-4)Glc
# Outline: as §1
# [19] = biological target: Neu5Gc(a2-3)Gal(b1-3)[Fuc(a1-4)]GlcNAc
# Outline: as §1
# [20] = biological target: Neu5Gc(a2-3)Gal(b1-4)GlcNAc(b1-3)Gal(b1-4)GlcNAc(b1-2)Man(a1-3)[Neu5Gc(a2-3)Gal(b1-4)GlcNAc(b1-3)Gal(b1-4)GlcNAc(b1-2)Man(a1-6)]Man(b1-4)GlcNAc(b1-4)GlcNAc
# Outline: as §1
# Neu5Gc(a2-6)GalNAc = biological target: Neu5Gc(a2-6)GalNAc
# Outline: as §1
binder,measurement,setting,value
B1,glycan array binding signal (z-score),[1],0.07
same,glycan array binding signal (z-score),Gal3S6S(b1-4)GlcNAc,-0.306
same,glycan array binding signal (z-score),[2],-0.126
same,glycan array binding signal (z-score),GalNAc(b1-4)GlcNAc,-0.234
same,glycan array binding signal (z-score),GalNAc3S(b1-4)GlcNAc,-0.313
same,glycan array binding signal (z-score),Glc(a1-6)Glc(a1-6)Glc,-0.312
same,glycan array binding signal (z-score),[3],-0.306
same,glycan array binding signal (z-score),[4],-0.297
same,glycan array binding signal (z-score),[5],-0.255
same,glycan array binding signal (z-score),GlcNAc(b1-3)Man,-0.263
same,glycan array binding signal (z-score),[6],-0.357
same,glycan array binding signal (z-score),[7],-0.281
same,glycan array binding signal (z-score),Man(b1-4)GlcNAc,-0.332
same,glycan array binding signal (z-score),[8],-0.269
same,glycan array binding signal (z-score),[9],-0.343
same,glycan array binding signal (z-score),[10],-0.336
same,glycan array binding signal (z-score),[11],-0.347
same,glycan array binding signal (z-score),[12],-0.347
same,glycan array binding signal (z-score),[13],-0.325
same,glycan array binding signal (z-score),[14],-0.301
same,glycan array binding signal (z-score),[15],-0.311
same,glycan array binding signal (z-score),[16],-0.33
same,glycan array binding signal (z-score),[17],0.25
same,glycan array binding signal (z-score),[18],-0.347
same,glycan array binding signal (z-score),[19],-0.331
same,glycan array binding signal (z-score),[20],-0.311
same,glycan array binding signal (z-score),Neu5Gc(a2-6)GalNAc,-0.311
